Structures can show the parent of a compound that is named as a salt. Unmarked numbers belong to inactive results.
These compounds were tested on NCI-H1688 (assay: inhibition of cell viability relative to untreated control (fraction); higher = stronger growth inhibition, active = 0.5 or more). Conditions: 30 µM; 24 h.
In short: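 Compounds from a natural compound library (TargetMol) were tested at 30 µM on NCI-H1688 small cell lung cancer cells for 24 h at 37°C under 5% CO2. Cell Counting Kit-8 absorbance at 450 nm, read in triplicate, gave the viability. The values express inhibition of cell viability as a fraction relative to untreated cells.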
`c1ccc2c(Cc3c[nH]c4ccccc34)c[nH]c2c1` [3,3'-Diindolylmethane] was tested, and the “inhibition of cell viability” value was 0.12. In the case of `COc1ccc(-c2oc3c(CC=C(C)C)c(O[C@@H]4O[C@H](CO)[C@@H](O)[C@H](O)[C@H]4O)cc(O)c3c(=O)c2O[C@@H]2O[C@@H](C)[C@H](O)[C@@H](O)[C@H]2O)cc1` [Icariin], the “inhibition of cell viability” value is reported as 0.041. For `C[C@@H]1O[C@@H](O[C@H]2[C@H](O[C@H]3CC[C@@]4(C)[C@@H](CC[C@]5(C)[C@@H]4CC=C4[C@@H]6CC(C)(C)CC[C@]6(C(=O)O[C@@H]6O[C@H](CO[C@@H]7O[C@H](CO)[C@@H](O)[C@H](O)[C@H]7O)[C@@H](O)[C@H](O)[C@H]6O)CC[C@]45C)[C@]3(C)CO)OC[C@H](O)[C@@H]2O)[C@H](O)[C@H](O[C@@H]2O[C@H](CO)[C@@H](O[C@@H]3O[C@H](CO)[C@@H](O)[C@H](O)[C@H]3O)[C@H](O)[C@H]2O)[C@H]1O` [Macranthoidin B], the “inhibition of cell viability” value was 0.21. `C[C@H]1O[C@H](O[C@H]2[C@H](O)[C@@H](O)[C@@H](O[C@H]3[C@H](O)[C@@H](O)C(O)O[C@@H]3CO)O[C@@H]2CO)[C@H](O)[C@@H](O)[C@@H]1N[C@H]1C=C(CO)[C@@H](O)[C@H](O)[C@H]1O` (some centres not stated) [Acarbose] was tested, and the “inhibition of cell viability” value was -0.208. With `COc1c(C)c2c(c(O)c1C/C=C(\C)CCC(=O)O)C(=O)OC2` [Mycophenolic acid] the “inhibition of cell viability” value was 0.841 (active). `C/C1=C2N=C(/C=C3N=C(/C(C)=C4\[N-]C(C(CC(N)=O)C4(C)CCC(=O)NCC(C)OP(=O)([O-])OC4C(CO)OC(n5cnc6cc(C)c(C)cc65)C4O)C4(C)N=C1C(CCC(N)=O)C4(C)CC(N)=O)C(CCC(N)=O)C\3(C)C)C(CCC(N)=O)C/2(C)CC(N)=O.[CH3-].[Co+3]` (configuration not stated) [Methylcobalamin] was tested, and the “inhibition of cell viability” value was 0.0835. `CC(C)CCC[C@@H](C)[C@H]1CC[C@H]2[C@@H]3CC=C4C[C@@H](O)CC[C@]4(C)[C@H]3CC[C@]12C` [Cholesterol] was tested, and the “inhibition of cell viability” value was -0.0392. For `CC1=CC(=O)CC(C)(C)[C@@]1(O)/C=C/C(C)=C\C(=O)O` [Abscisic acid], the “inhibition of cell viability” value was -0.139. In the case of `CC(=O)O[C@H]1C(=O)[C@@]2(C)[C@H]([C@H](OC(=O)c3ccccc3)[C@]3(O)C[C@H](OC(=O)[C@H](O)[C@@H](NC(=O)c4ccccc4)c4ccccc4)C(C)=C1C3(C)C)[C@]1(OC(C)=O)CO[C@@H]1C[C@@H]2O` [Paclitaxel], the “inhibition of cell viability” value is reported as 0.555 (active). In the case of `O=C(O)/C=C/c1ccc(O)c(O)c1` [Caffeic Acid], the “inhibition of cell viability” value is reported as -0.0219. `COc1cc(/C=C/C(=O)O)cc(OC)c1OC` [3,4,5-Trimethoxycinnamic acid] was tested, and the “inhibition of cell viability” value was 0.124. In the case of `CCCCOC(=O)c1ccc(O)cc1` [Butylparaben], the “inhibition of cell viability” value is reported as 0.197. `CC[C@@]1(O)C(=O)OCc2c1cc1n(c2=O)Cc2cc3cc(O)ccc3nc2-1` [Hydroxy Camptothecine] was tested, and the “inhibition of cell viability” value was 0.97 (active). In the case of `COc1ccc2[nH]cc(CCNC(C)=O)c2c1` [Melatonine], the “inhibition of cell viability” value is reported as 0.177. With `CCNC(=O)CC[C@H](N)C(=O)O` [L-Theanine] the “inhibition of cell viability” value was -0.151. For `COc1ccc2c(c1OC)C(=O)O[C@@H]2[C@H]1c2c(cc3c(c2OC)OCO3)CCN1C` [Noscapine hydrochloride], the “inhibition of cell viability” value was 0.323. With `COc1cc(/C=C/C(=O)CC(=O)/C=C/c2ccc(O)c(OC)c2)ccc1O` [Curcumin] the “inhibition of cell viability” value was 0.315. For `CCC(C)C(NC(=O)CNC(=O)C(CCC(N)=O)NC(=O)C1CCCN1C(=O)C(CC(=O)O)NC(=O)C(CCCNC(=N)N)NC(=O)C(NC(=O)C(NC(=O)C(N)CCCNC(=N)N)C(C)C)C(C)C)C(=O)NC(CCCNC(=N)N)C(=O)NC(C)C(=O)NC(Cc1c[nH]c2ccccc12)C(=O)NC(C(=O)NC(C)C(=O)NC(Cc1c[nH]c2ccccc12)C(=O)NC(CCCNC(=N)N)C(=O)NC(CC(N)=O)C(=O)NC(CCCNC(=N)N)C(=O)O)C(C)C` (configuration not stated) [Lysozyme], the “inhibition of cell viability” value was 0.471. For `CC[C@@]1(O)C(=O)OCc2c1cc1n(c2=O)Cc2cc3cc(O)ccc3nc2-1` [10-Hydroxycamptothecin], the “inhibition of cell viability” value was 0.98 (active). In the case of `C=C[C@H]1[C@H](O[C@@H]2O[C@H](CO)[C@@H](O)[C@H](O)[C@H]2O)OC=C2C(=O)OCC[C@]21O` [Swertiamarin], the “inhibition of cell viability” value is reported as -0.0605. For `C/C=C/c1ccc(OC)cc1` [Trans-Anethole], the “inhibition of cell viability” value was -0.146. With `NC[C@H]1O[C@H](O[C@H]2[C@H](O)[C@@H](O[C@H]3O[C@H](CO)[C@@H](O)[C@H](N)[C@H]3O)[C@H](N)C[C@@H]2N)[C@H](N)C[C@@H]1O` [Tobramycin] the “inhibition of cell viability” value was -0.0866. For `Cc1cc(O)cc(O)c1C(=O)O` [Orsellinic acid], the “inhibition of cell viability” value was -0.313. For `C=C1C[C@@]2(O)O[C@@]3(C[C@H]2C(C)C)[C@@H](C)CC[C@@H]13` [Curcumol], the “inhibition of cell viability” value was -0.0691. `O=C(O)[C@@H](O)[C@H](O)[C@H](O)[C@@H](O)C(=O)O` [Mucic Acid] was tested, and the “inhibition of cell viability” value was 0.0761. With `O=c1cc(-c2ccc(O)c(O)c2)oc2cc(O)cc(O)c12` [Luteolin] the “inhibition of cell viability” value was 0.794 (active). `O=c1oc2c(O)c(O)cc3c(=O)oc4c(O)c(O)cc1c4c23` [Ellagic acid] was tested, and the “inhibition of cell viability” value was -0.099. For `N[C@@H](Cc1cc(I)c(Oc2cc(I)c(O)c(I)c2)c(I)c1)C(=O)O` [L-Thyroxine], the “inhibition of cell viability” value was 0.22. For `OCCc1ccc(O)cc1` [Tyrosol], the “inhibition of cell viability” value was 0.0116. `C=C1CC23CCC4C(C)(C(=O)OC5OC(CO)C(O)C(O)C5O)CCCC4(C)C2CCC1(OC1OC(CO)C(O)C(OC2OC(CO)C(O)C(O)C2O)C1OC1OC(C)C(O)C(O)C1O)C3` (configuration not stated) [Dulcoside B] was tested, and the “inhibition of cell viability” value was 0.0729. With `COc1ccc([C@@H]2CC(=O)c3c(O)cc(O[C@@H]4O[C@H](CO)[C@@H](O)[C@H](O)[C@H]4O[C@@H]4O[C@@H](C)[C@H](O)[C@@H](O)[C@H]4O)cc3O2)cc1O` [Neohesperidin] the “inhibition of cell viability” value was 0.00547. With `C=C1C(=O)O[C@@H]2C[C@@]3(C)CCC[C@H](C)C3=C[C@H]12` [Helenine] the “inhibition of cell viability” value was 0.789 (active). `C[C@@H]1O[C@@H](O[C@H]2[C@H](Oc3cc(O)c(C(=O)CCc4ccc(O)cc4)c(O)c3)O[C@H](CO)[C@@H](O)[C@@H]2O)[C@H](O)[C@H](O)[C@H]1O` [Naringin dihydrochalcone] was tested, and the “inhibition of cell viability” value was -0.031. `CNC1CCCN(c2c(F)cc3c(=O)c(C(=O)O)cn(C4CC4)c3c2OC)C1` (configuration not stated) [Balofloxacin] was tested, and the “inhibition of cell viability” value was 0.118. With `CC(C)=CCC[C@](C)(O)[C@H]1CC[C@]2(C)[C@@H]1[C@H](O)C[C@@H]1[C@@]3(C)CC[C@H](O)C(C)(C)[C@@H]3[C@@H](O[C@@H]3O[C@H](CO)[C@@H](O)[C@H](O)[C@H]3O[C@@H]3O[C@@H](C)[C@H](O)[C@@H](O)[C@H]3O)C[C@]12C` [Ginsenoside Rg2] the “inhibition of cell viability” value was 0.155. With `CC(=O)O[C@]1(C(C)=O)CC[C@H]2[C@@H]3C[C@H](C)C4=CC(=O)CC[C@]4(C)[C@H]3CC[C@@]21C` [Farlutin] the “inhibition of cell viability” value was 0.01. In the case of `O=C1CCC[C@@H]2[C@H]3CCC[N+]4([O-])CCC[C@@H](CN12)[C@@H]34` (some centres not stated) [Oxymatrine], the “inhibition of cell viability” value is reported as 0.0776.

From the supplement of paper PMC11634586
